Only some compounds are listed: those with a hit (about 11% of all), similar ones and a draw of the others.
HPGD block: qHTS Assay for Inhibitors of HPGD (15-Hydroxyprostaglandin Dehydrogenase) | 15-hydroxyprostaglandin dehydrogenase [NAD(+)] (Homo sapiens), P15428 | 150,000 compounds, 4.3% hits | purified HPGD, NADH fluorescence kinetic, PGE2 substrate | Potency, µM, for inactives: at the highest dose activity change, negative = inhibition, most hits filed as inhibitors; active = well fitted inhibition curve with a large enough effect, not every such curve was filed as active; inconclusive = small, poorly fitted or top-dose-only effect, or another doubt; inactive = no such curve, though single readings can be large or run the other way; also: potency is read from the fitted curve at half-maximal effect; % is scaled to controls: 0 for no effect and ±100 for the full control effect
Target sequence (P15428 whole entry, looked up): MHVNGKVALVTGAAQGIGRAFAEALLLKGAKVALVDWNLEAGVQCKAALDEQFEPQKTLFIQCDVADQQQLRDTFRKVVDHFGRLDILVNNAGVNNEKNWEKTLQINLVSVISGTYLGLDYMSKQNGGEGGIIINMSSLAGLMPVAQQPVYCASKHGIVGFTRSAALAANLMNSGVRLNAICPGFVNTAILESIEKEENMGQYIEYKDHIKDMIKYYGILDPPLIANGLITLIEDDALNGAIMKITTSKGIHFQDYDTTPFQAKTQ
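NADH formation kinetics: reaction with 30 uM PGE2 and 1 mM NAD+ (final), 20 nM enzyme, Tris-HCl pH 8 with Tween 20, after 15 min compound preincubation at room temperature. Fluorescence change, last versus first of five reads.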
HTT ATP protect: qHTS Multiplex Assay to Identify Dual Action Probes in a Cell Model of Huntington: Cytoprotection (ATP). PC12 HTT-Q103 induced, cytoprotection, ATP luminescence, 40 h. AID 1471, 2008. Potency, µM (highest dose often 56.4 µM), inactives show cytoprotection (ATP increase), actives largely listed as activators. 230,000 compounds, 0.14% hits; also: potency is read from the fitted curve at half-maximal effect; % of control where 0% means no effect; nearly all actives have a fitted effect of over 45% in size
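ATP quantification (ATPlite) reports survival of PC12 cells in which tebufenozide, 100 nM final, switches on Htt exon 1 with 103 glutamines linked to GFP; compounds are titrated.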
HttQ103 aggreg: qHTS Multiplex Assay to Identify Dual Action Probes in a Cell Model of Huntington: Aggregate Formation (GFP). PC12 HttQ103-GFP aggregates, Acumen cytometry, 40 h. Potency, µM (highest dose often 46.1 µM), for the others: at the top dose activity change, negative = inhibition, actives largely listed as inhibitors. 220,000 compounds, 1.1% hits. AID 1688, 2009; also: potency is read from the fitted curve at half-maximal effect; % is scaled to controls: 0 for no effect and ±100 for the full control effect; nearly all actives have a fitted effect of over 60% in size
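Read-out: GFP aggregate count by laser scanning cytometer (488 nm excitation, 500-530 nm emission, 1–25 µm objects >6 SD above background). Cells: PC12, inducible HTTex1-Q103-GFP, 100 nM tebufenozide; compounds titrated.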
ALDH1A1 inh: qHTS Assay for Inhibitors of Aldehyde Dehydrogenase 1 (ALDH1A1). Aldehyde dehydrogenase 1A1 (Homo sapiens), P00352. Purified ALDH1A1, NADH fluorescence, propionaldehyde substrate. Potency, µM (doses to about 75.3 µM), without a hit: top-dose activity, negative = inhibition, most hits filed as inhibitors. 220,000 compounds, 7.3% hits; active = well fitted inhibition curve with a large enough effect, not every such curve was filed as active; inconclusive = small, poorly fitted or top-dose-only effect, or another doubt; inactive = no such curve, though single readings can be large or run the other way;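 also: potency is read from the fitted curve at half-maximal effect; plate controls were no enzyme wells and a reference inhibitor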
GoLoco inh red: qHTS Assay for Inhibitors of RGS12 GoLoco Motif Activity (Red Fluorophore); Guanine nucleotide-binding protein G(i) subunit alpha-1 (Homo sapiens), P63096; Gai1:RGS12 GoLoco peptide FP, rhodamine, 10 min; Potency, µM (series often up to 61.6 µM), for inactives: at the top dose activity, negative = inhibition, most hits filed as inhibitors; 230,000 compounds, 0.44% hits; AID 880, 2007; active = well fitted inhibition curve with a large enough effect, not every such curve was filed as active; inactive = no such curve, though single readings can be large or run the other way; also: potency is read from the fitted curve at half-maximal effect; % is scaled to controls: 0 for no effect and ±100 for the full control effect; nearly all actives have a fitted effect of over 30% in size
PNC inhibitor: High Content Assay for Compounds that inhibit the Assembly of the Perinucleolar Compartment. activity change (PNC), negative = inhibition, % at 10 µM. 140,000 compounds, 3.1% hits. PC3M PTB-GFP, PNC prevalence imaging, 16 h; active compounds read low;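 active = readout at or below -70, meaning at least 70% loss of cells showing the perinucleolar compartment, a nuclear body marking cancer cells; inconclusive = readout between -30 and a set limit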;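 also: plate controls were DMSO wells for no effect and camptothecin positive control wells for full effect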
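Compounds are pinned in duplicate onto adhered PC3M cells stably expressing GFP-tagged PTB and incubated 16 h at 37 C. Cells are then fixed, nuclei stained with Hoechst, and PNC-positive cells counted.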
Numbers without * were called inactive; [ ] = remark or other dose. Unless noted, calls follow the shape of the dose curve; as a rule, active = well fitted curve in the direction sought with a large enough effect; inconclusive = small, poorly fitted or top-dose-only effect, or another doubt; inactive = no such curve, though single readings can be large; an effect the other way counts as inactive or inconclusive.

Screening C/C=C(/C)C(=O)O[C@H]1C(C)=C2C([C@@H]1OC(=O)CCCCCCC)[C@@](C)(OC(C)=O)C[C@@H](OC(=O)CCC)[C@@]1(O)[C@H]2OC(=O)[C@@]1(C)O (some centres undefined) returned HPGD block inconclusive, ALDH1A1 inh inconclusive and GoLoco inh red 14.4%.
`CCCCn1c(O)c(C(CC)=NCc2cccnc2)c(=O)[nH]c1=O` gave HPGD block -15.0%, HTT ATP protect -30.2%, HttQ103 aggreg -12.1%, ALDH1A1 inh 2.0%, GoLoco inh red 3.0% and PNC inhibitor 13.1.
For O=[N+]([O-])c1ccc2nc(N3CCNCC3)ccc2c1 the results were HPGD block -15.6%, HTT ATP protect -57.9%, ALDH1A1 inh 25.1µM* and GoLoco inh red 6.8%.
`C/C=C1\C[N@@+]2(C)CC[C@@]34C(=C(C=O)[C@H]1C[C@H]32)Nc1ccccc14` gave HPGD block 15.8µM*, HTT ATP protect 1.8%[40.3 µM], ALDH1A1 inh inconclusive and GoLoco inh red -37.6%[21.6 µM].
Screening CCC(=NCCOc1ccc(Cl)cc1)c1c(O)n(C)c(=O)n(C)c1=O returned HPGD block -9.9%, HTT ATP protect -22.9%, HttQ103 aggreg 11.2µM*, ALDH1A1 inh 4.2%, GoLoco inh red 13.9% and PNC inhibitor 47.8.
Screening Cc1ccc(N2C(=O)NC(=O)/C(=C\c3ccsc3)C2=O)cc1C returned HPGD block 31.6µM*, HTT ATP protect 13.7%[10 µM], HttQ103 aggreg -11.0%, ALDH1A1 inh -6.9%, GoLoco inh red 30.2% and PNC inhibitor inconclusive.
CC(=O)c1ccc(OC(NC(=O)c2ccco2)C(Cl)(Cl)Cl)cc1 (centres undefined) was read as HPGD block 25.1µM*, HTT ATP protect 13.9%, HttQ103 aggreg 0.4%, ALDH1A1 inh inconclusive, GoLoco inh red -19.9% and PNC inhibitor 52.1.
CCC1=C(C[C@H]2NCCc3cc(OC)c(OC)cc32)C[C@H]2c3ccccc3CCN2C1 was read as HPGD block -1.4%, HTT ATP protect 2.0%[10 µM], ALDH1A1 inh 15.8%[13.5 µM] and GoLoco inh red 9.9%[14.2 µM].
Screening Cc1ccc(N2C(=O)NC(=O)/C(=C/c3cnc(-c4ccccc4)nc3)C2=O)cc1C returned HPGD block 20µM*, HttQ103 aggreg 12.0%, ALDH1A1 inh inconclusive, GoLoco inh red 84.5% and PNC inhibitor 17.6.
For c1ccc(NNc2ccccc2)cc1 the results were HPGD block 4.2%, HTT ATP protect -0.2%, ALDH1A1 inh 10µM* and GoLoco inh red 10.1%.
Screening NC[C@@H](O)CSP(=O)(O)O returned HPGD block -7.3%, HTT ATP protect -4.4%[10 µM], ALDH1A1 inh 5.5%[13.5 µM] and GoLoco inh red -2.7%[14.2 µM].
CC(=O)NC(Cc1ccc(N(CCCl)CCCl)cc1)C(=O)NC(CC(C)C)C(=O)O (centres undefined) was read as HTT ATP protect 11.5%[10 µM], HttQ103 aggreg 5.1%[9.22 µM], ALDH1A1 inh 2.24µM* and GoLoco inh red -16.1%.
Screening COc1ccccc1-n1c(O)c(C=NCc2ccc3c(c2)OCO3)c(=O)[nH]c1=O returned HPGD block -23.9%, HTT ATP protect -3.4%[0.074 µM], HttQ103 aggreg -6.5%, ALDH1A1 inh -10.2%, GoLoco inh red 23.6% and PNC inhibitor -106.5*.
Screening Brc1c(Br)c(Br)c2n[nH]nc2c1Br returned HPGD block inconclusive, HTT ATP protect 3.4%, ALDH1A1 inh inconclusive and GoLoco inh red 8.2%.
COc1ccc(-n2cnc3cc(C(=O)N4CCC5(CC4)OCCO5)ccc32)cc1 was read as HTT ATP protect -116.7%, HttQ103 aggreg 0.4%, ALDH1A1 inh inconclusive and GoLoco inh red 10.2%.
`CC1=NN(c2ccc(S(=O)(=O)O)cc2C)C(=[OH+])[C@H]1N=Nc1cc(S(=O)(=O)O)ccc1C(=O)O.O.[Cr]` gave HPGD block -15.9%, HTT ATP protect 9.0%[10 µM], ALDH1A1 inh inconclusive and GoLoco inh red 9.9%[14.2 µM].

High-throughput results: PubChem BioAssay, National Center for Advancing Translational Sciences (NCATS)
